Data on 50 molecules can be found in PubChem BioAssay AID1672 (Johns Hopkins Ion Channel Center, 2009).

Out of some 310,000 compounds screened, about 2,600 (0.84%) were called active.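 The calls were made as follows: active = fluorescence ratio B-score at or below minus 3 SD of library scores, with starting-brightness B-score within 2 SD (cut at about -4.2 in these data); inactive = the rest.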 Many of the other results were omitted from the sample, so actives are more common in it than they were.

The experiment deals with Inward rectifier potassium channel 2 (Mus musculus) (UniProt P35561). The experiment can be described thus: inhibitors of mouse Kir2.1 inward-rectifier potassium channel (AID 1672).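 Also: channel flux triggered by added potassium and thallium sulfate stimulus; B-score of peak minus minimum fluorescence over baseline after thallium stimulus; more negative B-score means stronger Kir2.1 block with less thallium influx.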 The settings on record: HEK293-Kir2.1, FluxOR thallium flux fluorescence; at 10 µM; active compounds read low.
Chain of Inward rectifier potassium channel 2 (Mus musculus) (P35561 whole entry, looked up): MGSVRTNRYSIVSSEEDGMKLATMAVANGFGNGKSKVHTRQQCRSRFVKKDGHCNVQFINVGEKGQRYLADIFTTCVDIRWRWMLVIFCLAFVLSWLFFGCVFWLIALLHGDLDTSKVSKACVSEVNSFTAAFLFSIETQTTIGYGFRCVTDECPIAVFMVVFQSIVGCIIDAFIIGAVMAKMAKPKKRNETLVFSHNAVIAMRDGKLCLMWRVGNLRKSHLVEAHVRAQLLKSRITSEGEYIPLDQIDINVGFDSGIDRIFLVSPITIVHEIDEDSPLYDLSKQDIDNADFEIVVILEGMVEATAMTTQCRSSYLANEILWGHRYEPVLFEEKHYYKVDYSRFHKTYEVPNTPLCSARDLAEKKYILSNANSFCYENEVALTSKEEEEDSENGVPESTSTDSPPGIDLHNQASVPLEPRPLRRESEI
Regarding `Cc1nc2ccccn2c1P(=S)(N1CCCCC1)N1CCCCC1`, the B-score is -5.35 (active). As for `COc1cccc(N2C(=O)NC(=O)/C(=C\c3cn(C)c4ccccc34)C2=O)c1`, the B-score was 0.09 (inactive). Take `c1ccc(C2NCc3ccccc3-n3cccc32)cc1` (stereo not given): the B-score was -6.08 (active). On to `CCN(CC)C(=O)c1ccc(NC(=O)c2sccc2-c2ccccc2)cc1`, for which the B-score was 0.02 (inactive). As for `COC(=O)C1=C(c2cc3ccccc3s2)C[C@@H]2CC[C@H]1N2C(=O)NC(C)C`, the B-score is -1.96 (inactive). `CC[C@H]1CC2CN3CCc4c([nH]c5ccccc45)C(C(=O)OC)(C2)C13` (stereo not given in full): the B-score is -2.28 (inactive). With `COc1ccc2c(c1)[C@]13CCCCC1C(C2)N(C)CC3` (stereo not given in full), the B-score was -0.18 (inactive). `O=C(Cc1ccccc1[N+](=O)[O-])N1CCN(Cc2ccc3c(c2)OCO3)CC1`: the B-score is 0.65 (inactive). `CCCCCn1c(=O)c(C(=O)NCc2ccccc2)c(O)c2ccccc21`: the B-score is 1.46 (inactive).

As to `COc1ccc(CNCCc2c[nH]c3ccccc23)cc1OC`, the B-score is 0.17 (inactive). `NCCc1c[nH]c2ccc(O)cc12`: the B-score was -0.71 (inactive). In the case of `CNCC(O)c1cc(F)c(OCc2ccccc2)c(OCc2ccccc2)c1F` (stereo not given), the B-score was -10.4 (active).

As for `COC(=O)N(c1ccc(OC)cc1)P1(=S)OCCC(C)O1` (stereo not given), the B-score was -0.02 (inactive). The result for `CCN1CCN(c2nc3c(c(=O)[nH]2)CCC3)CC1` reads 1.68 (inactive); that for `Clc1ccc2nc3c(c(-c4ccccc4)c2c1)CNCC3`, -7.18 (active); that for `c1ccc(CCN2CCC3(CC2)OCCO3)cc1`, 1.88 (inactive). On to `COc1ccc(CNCCc2ccc3c(c2)OCO3)c(OC)c1OC`, for which the B-score was 0.87 (inactive). The result for `Fc1ccc(N2CCN(Cc3ccc4c(c3)OCO4)CC2)cc1` reads -6.26 (active); that for `Cc1nn(-c2ccccc2)c(C)c1NC(=O)COC(=O)Cc1ccccc1`, -0.02 (inactive); that for `CN(c1ccccc1)c1ccc([N+](=O)[O-])c2nonc12`, -1.89 (inactive). For the molecule `COc1ccc(C2NCc3ccc4c(c3-n3cccc32)OCO4)cc1OC` (stereo not given), the B-score is -0.31 (inactive).

`CCOC(=O)C1(CCc2ccccc2)CCN(Cc2ccco2)CC1`: the B-score was -2.11 (inactive). For the molecule `CCCCCCCCCCCCn1ccc(=N)cc1`, the B-score is -13 (active). Turning to `COc1ccc(C(=O)CC2C(=O)N(C)C(=O)N(C)C2=O)cc1`, the B-score is 0.17 (inactive). Regarding `COC(=O)C1=C(c2cc3ccccc3s2)C[C@@H]2CC[C@H]1N2C(=O)NCCO`, the B-score is -0.7 (inactive). As for `COc1ccccc1C1=NCc2nnc(CSC)n2-c2ccc(Cl)cc21`, the B-score is 0.29 (inactive).

Turning to `O=C1N=c2ccccc2=C/C1=C\c1c(O)[nH]c(=S)[nH]c1=O`, the B-score was 0.39 (inactive). As to `COC(=O)C1=C(c2cc3ccccc3o2)C[C@@H]2CC[C@H]1N2C(=O)NC1CCCCC1`, the B-score is -0.65 (inactive). As for `CCC(C)n1c(O)c(/C=N/Nc2nc3c(c(=O)n(C)c(=O)n3C)n2C)c(=O)[nH]c1=S` (stereo not given), the B-score was 1.97 (inactive).

`Cc1cc2ccccn2c1C(C[N+](=O)[O-])c1c(F)cccc1Cl` (stereo not given): the B-score was -0.86 (inactive). Regarding `COc1ccc2c(c1O)-c1cccc3c1[C@@H](C2)N(C)CC3`, the B-score was -0.89 (inactive).

As for `COc1ccc(N2C(=O)/C(=C/c3ccco3)C(=O)NC2=S)cc1`, the B-score was -1 (inactive). The result for `C=CC12CN(C)[C@@H]3C4CO[C@H](C[C@H]41)[C@]1(C(=O)Nc4ccccc41)[C@@H]32` (stereo not given in full) reads -0.31 (inactive); that for `CCCCn1c(=O)c(C(=O)Nc2ccccc2Cl)c(O)c2ccccc21`, -1.32 (inactive). Take `CCN1C(=O)C(=Cc2c(C)n(CC(=O)NCC3CCCO3)c3ccccc23)C(=O)N(CC)C1=S` (stereo not given): the B-score was 1.19 (inactive). Take `COC(=O)C1=C(c2cc3ccccc3s2)C[C@@H]2CC[C@H]1N2C(=O)NCc1cccc2ccccc12`: the B-score was 2.94 (inactive). For `COC(=O)C1=C(c2ccccc2)C[C@@H]2CC[C@H]1N2C(=O)N1CCCCC1`, the B-score is -0.79 (inactive). As to `COC(=O)C1=C(c2ccccc2)C[C@@H]2CC[C@H]1N2C(=O)NCc1ccco1`, the B-score is -0.88 (inactive). The figure for `O=c1c2ccccc2nc(/C=C/c2ccco2)n1-c1ccccc1O` is -0.02 (inactive); for `Oc1cc2c(cc1CN1CCN(c3ccccc3)CC1)OCO2` it is -0.91 (inactive); for `CCOc1cccc(=NC2CCCCC2)c2c(C)[nH]c(C)c12` it is -6.51 (active). `O=C(Cc1ccccc1)N1CCN(C2CCCCCC2)CC1`: the B-score was -1.16 (inactive). The result for `COc1ccc(Br)cc1CNCCc1cccc(Cl)c1` reads -10.4 (active); that for `Cc1ccc(C2CN(C)CC2C(=O)c2ccc(F)cc2)cc1` (stereo not given), -2.69 (inactive). `CC(c1ccccc1)(c1ccccc1)c1ccncc1`: the B-score is -4.28 (active). In the case of `O=C(C1CC(=O)N(C2CCCC2)C1)N1CCC2(CC1)OCCO2` (stereo not given), the B-score was 0.05 (inactive).

For the molecule `CN(C)CCN(CC1CCCN(Cc2ccccc2F)C1)C(=O)Cc1ccc(F)c(F)c1` (stereo not given), the B-score is -0.57 (inactive). In the case of `CCOc1ccc(-c2cc(C)[n+](CCN(CC)CC)c(-c3ccc(OCC)cc3)c2)cc1`, the B-score was -4.58 (active). The figure for `Cc1ccc(S(=O)(=O)N(C)c2ccc(C(=O)NCC3(N(C)C)CCCCC3)cc2)cc1` is 0.21 (inactive); for `C/C(=N/O)c1ccc2ccc3ccccc3c2c1` it is -0.33 (inactive).
